# Source: the supplement of paper PMC10011410
# ± gives the standard deviation of the averaged measurements.
# Tested on: AmpC beta-lactamase (E. coli)
# Experiment: AmpC inhibition relative to DMSO; higher = more inhibition
# Procedure: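 Aggregation counter-screen: inhibition of E. coli AmpC beta-lactamase (5 nM, nitrocefin substrate, 50 mM sodium phosphate pH 7.0, RT, 5 min) by KAT inhibitors at 4, 11, 33 and 100 uM, with or without 0.01% Triton X-100. Percent inhibition is relative to DMSO controls. Four technical replicates.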
# [1] = 4 µM, detergent: 0.01% Triton X-100
# [2] = 11 µM, detergent: 0.01% Triton X-100
# [3] = 33 µM, detergent: 0.01% Triton X-100
# [4] = 100 µM, detergent: 0.01% Triton X-100
# [5] = 100 µM, detergent: no detergent
SMILES,AmpC inhibition [1] [%],"AmpC inhibition (4 µM, detergent: no detergent) [%]",AmpC inhibition [2] [%],"AmpC inhibition (11 µM, detergent: no detergent) [%]",AmpC inhibition [3] [%],"AmpC inhibition (33 µM, detergent: no detergent) [%]",AmpC inhibition [4] [%],AmpC inhibition [5] [%]
CC1=NN(c2ccc(C(=O)O)cc2)C(=O)/C1=C\c1ccc(-c2cc(C)c(C)cc2[N+](=O)[O-])o1,1.81 ± 2.9,-0.0252 ± 5.8,8.78 ± 2.2,-41.4 ± 11,5.34 ± 3.4,-43.6 ± 23,5.65 ± 3.5,4.46 ± 2.3
O=C(OCC)/C(C(OCC)=O)=C\CCCCCCCCCCCCCC,5.31 ± 3.4,-0.349 ± 2.3,1.25 ± 19,41.5 ± 10,6.47 ± 3.7,50.3 ± 16,1.39 ± 4.3,86.8 ± 6.6
COc1ccc(/C(Cl)=C(/C=O)c2ccc(OC)cc2)cc1,-3.57 ± 3.7,-5.33 ± 6.8,3.37 ± 5.7,3.21 ± 3.9,8.7 ± 7.1,0.384 ± 4.4,3.87 ± 1.3,12.1 ± 2.9
O=C(O[C@@H]1Cc2c(O)cc(O)cc2O[C@@H]1c1cc(O)c(O)c(O)c1)c1cc(O)c(O)c(O)c1,9.27 ± 1.3,11.2 ± 18,4.89 ± 2,16 ± 3.1,4.57 ± 1.2,19.6 ± 14,1.23 ± 6.1,30.2 ± 1.1
O=C(NNS(=O)(=O)c1ccccc1F)c1cc(F)cc(-c2ccccn2)c1,10.7 ± 1.2,1.11 ± 11,5.78 ± 2.7,8.02 ± 4.7,-0.0162 ± 1.5,4.81 ± 1.3,0.832 ± 4.9,5.91 ± 3.5
